uPA surface inh: inhibitors of cell surface uPA generation; cell surface uPA generation assay, qHTS; Potency, µM (top dose mostly 38.3 µM), inactives show top-dose activity change, negative = inhibition, usual class: inhibitors; hit rate 0.31% among 330,000; AID 540303; active means well fitted inhibition curve with a large enough effect; inconclusive means small, poorly fitted or top-dose-only effect; inactive means no such curve, though single readings can be large or run the other way; tested in mouse RAW 264.7 cells; further: potency means the concentration at half of the fitted maximal effect; on the % scale 0 is the no-effect control and ±100 the full control effect; nearly all actives have a fitted effect of over 55% in size
RORgamma inh: blocks mouse ROR gamma transcriptional activity. Drosophila S2 Gal4-RORgamma UAS-luciferase reporter, 20 h. P51450. AID 2551. Potency, µM (titrated, usually from 53.6 µM), for the others: at the top dose activity change, negative = inhibition, usual class: inhibitors. hit rate 5.4% among 310,000; further: potency means the concentration at half of the fitted maximal effect; on the % scale 0 is the no-effect control and ±100 the full control effect; nearly all actives have a fitted effect of over 60% in size
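Schneider cells (Drosophila), stable Gal4 DBD–ROR gamma + UAS-luc; 1 hr cmpd preincubation; Cu2+ induction 700 uM final; 20 hr ambient; luminescence.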
VP16 counter: Gal4-VP16 reporter inhibition counter-screen | Drosophila S2 Gal4-VP16 UAS-luciferase, luminescence, 20 h | Potency, µM (highest dose often 53.6 µM), without a hit: top-dose activity, negative = inhibition, most hits filed as inhibitors | hit rate 3.5% among 310,000 | AID 2546;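 further: Gal4-VP16 expression switched on by copper sulfate through the metallothionein promoter; potency means the concentration at half of the fitted maximal effect; on the % scale 0 is the no-effect control and ±100 the full control effect; nearly all actives have a fitted effect of over 50% in size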
TRPV1 agonist: agonists of human vanilloid receptor 1 (TRPV1); Q8NER1; activation, % at 8.33 µM; TRPV1-expressing cells, Fluo-8 calcium influx, agonist mode; hit rate 0.19% among 320,000; in the data active means activation above about 80%; inconclusive means between about 30% and that limit; further: 0% is about no effect
Target sequence (Q8NER1 whole entry, looked up): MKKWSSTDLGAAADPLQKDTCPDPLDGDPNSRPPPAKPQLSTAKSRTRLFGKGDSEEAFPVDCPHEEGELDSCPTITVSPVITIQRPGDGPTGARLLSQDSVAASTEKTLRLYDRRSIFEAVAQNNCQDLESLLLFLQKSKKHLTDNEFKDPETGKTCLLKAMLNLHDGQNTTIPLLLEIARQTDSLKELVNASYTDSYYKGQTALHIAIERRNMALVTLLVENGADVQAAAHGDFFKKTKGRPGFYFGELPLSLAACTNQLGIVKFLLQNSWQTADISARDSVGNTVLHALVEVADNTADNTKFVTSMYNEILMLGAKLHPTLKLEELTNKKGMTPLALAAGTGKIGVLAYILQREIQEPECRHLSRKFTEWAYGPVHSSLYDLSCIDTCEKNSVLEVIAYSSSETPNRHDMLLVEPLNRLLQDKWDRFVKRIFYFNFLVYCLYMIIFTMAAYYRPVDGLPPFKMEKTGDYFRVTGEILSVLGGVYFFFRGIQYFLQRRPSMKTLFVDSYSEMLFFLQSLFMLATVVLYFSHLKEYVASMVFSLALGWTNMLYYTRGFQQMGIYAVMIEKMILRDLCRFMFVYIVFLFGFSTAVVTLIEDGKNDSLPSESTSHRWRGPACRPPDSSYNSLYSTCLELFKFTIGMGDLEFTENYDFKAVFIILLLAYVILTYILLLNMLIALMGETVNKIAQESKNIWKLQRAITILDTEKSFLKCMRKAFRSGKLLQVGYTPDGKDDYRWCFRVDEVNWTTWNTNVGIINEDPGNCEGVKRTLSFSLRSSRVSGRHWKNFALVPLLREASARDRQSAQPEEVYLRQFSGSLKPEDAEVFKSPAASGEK
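Cells expressing TRPV1 were dye-loaded with Fluo-8 and read kinetically: 10 s baseline, 3 min after compound (agonist portion), then 2 min after EC20 capsaicin (allosteric enhancer portion). Calcium-bound dye fluorescence at 480/520 nm.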
TRPV1 PAM: potentiators of human vanilloid receptor 1 (TRPV1) | AID 540277 | Q8NER1 | potentiation, % at 8.33 µM | hit rate 0.02% among 320,000 | TRPV1-expressing cells, Fluo-8 calcium influx, capsaicin EC20 potentiation; in the data active means potentiation above about 80%; inconclusive means between about 30% and that limit; further: 0% is about no effect
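TRPV1-expressing cells were cultured overnight at 35.5C and loaded with Fluo-8 calcium dye for 40 to 90 min at room temperature. After a 10 s baseline, compound was added and calcium influx was read kinetically for 3 min (ex 480/em 520 nm).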
Numbers without * were called inactive; i = inactive; ? = inconclusive; . = no result given; ! = not active in a repeat; [ ] = another dose, or the depositor's remark. Sampled rows, rich in hits. Any-hit rate of the full collection: about 5.8%. Unless noted, the call rests on the fitted dose curve; in most records, active means well fitted curve in the direction sought with a large enough effect; inconclusive means small, poorly fitted or top-dose-only effect, or another doubt; inactive means no such curve, though single readings can be large; an effect the other way counts as inactive or inconclusive.

SMILES	uPA surface inh	RORgamma inh	VP16 counter	TRPV1 agonist	TRPV1 PAM
CCOc1ccc(Nc2nc(N)c3ccccc3n2)cc1	-16%	7.1µM*	?	1	-1
CC(NC(C)c1ccccc1Cl)C(=O)Nc1cccc(S(=O)(=O)N2CCCCC2)c1 (stereo not drawn)	-5%	.	.	6	6
O=C(Nc1cc(Oc2ccc(Cl)cc2)cc([N+](=O)[O-])c1)c1ccco1	-11%	?	7.9µM*	27	13
Cc1ccc(N2CC(C(=O)OCc3nnc(-c4ccccc4)o3)CC2=O)cc1 (stereo not drawn)	-2%	.	.	13	-4
Clc1ccccc1C(c1ccccc1)(c1ccccc1)n1ccnc1	?	6.3µM*!	?	?	-11
O=C(Nc1nnc(-c2ccco2)o1)c1cccc(Cl)c1	1%	3.5µM*	2.8µM*	0	3
Cc1ccc(Sc2cnc(N)nc2C)cc1	3%	2%	2%	0	9
COCC(=O)N(Cc1nc2sc(C)c(C)c2c(=O)[nH]1)C1CCCCC1	0%	-15%	9%	6	-13
O=C(Nc1ccccc1C(=O)N/N=C/c1ccco1)c1ccccc1	-2%	7.9µM*	?	2	-3
CCCC1CC(C)(C(=O)CSc2n[nH]c(-c3ccccc3)n2)OC1=O (stereo not drawn)	-4%	?	3%	30	-11
O=C(CCCCl)NC(=S)Nc1ccc(N2CCOCC2)cc1	-2%	2.2µM*	?	-2	-11
COc1ccc(-c2nc(-c3ccccc3)c(NCc3ccccc3)o2)cc1	.	12%	-5%	.	.
COc1cc(/C=N/NC(=O)c2c(-c3c(Cl)cccc3Cl)noc2C)ccc1OCC(N)=O	4%	.	.	-9	13
COc1ccc(SCC(CC(C)C)N2CCN(C)CCC2=O)cc1 (stereo not drawn)	.	11%	12%	.	.
CCCC1OC2CC3C4CCC5=CC(=O)C=CC5(C)C4C(O)CC3(C)C2(C(=O)O)O1 (stereo not drawn)	?	14µM*	-10%	4	-12
C=CCc1ccc(OCCn2cccc2C=O)c(OC)c1	-12%	0.63µM*	0.56µM*	1	8
Cc1cc(C)n(-c2nc3ccccc3nc2N2CCCCCC2)n1	9%	11µM*	-12%	5	5
COc1ccc(/C(N)=N/OC(=O)c2c(-c3ccccc3Cl)noc2C)cc1OC	-16%	-36%	10µM*	3	0
C=C[C@@H](C)N(Cc1ccc(OC)cc1)S(=O)(=O)N(Cc1ccccc1)[C@H](C=C)C(C)C	23%	.	.	8	-1
CO[C@H]1COC(=O)[C@@H](Cc2ccccc2)NC(=O)[C@@H](C)COC(=O)CCC[C@@H]1C	.	16%[10 µM]	-18%[10 µM]	.	.
O=C(O)C1C2CCC(O2)C1C(=O)Nc1cccc(Cl)c1 (stereo not drawn)	-12%	-11%	3%	3	29
COc1cccc(-c2nnc3n2N=C(c2ccc(OC)cc2OC)CS3)c1	.	?	7.9µM*	.	.
Cc1cc(=O)n2nc(N3CCC(C(=O)NCc4cccc(Cl)c4)CC3)sc2n1	-1%	5%	-2%	0	12
O=C(N/N=C/C=C\c1ccccc1[N+](=O)[O-])c1ccccn1	1%	?	-7%	5	-10
CCOc1ccc(S(=O)(=O)N(C)CC(=O)NCc2ccc3c(c2)OCO3)cc1	5%	20%	3%	1	1
SMILES	uPA surface inh	RORgamma inh	VP16 counter	TRPV1 agonist	TRPV1 PAM
CC1=C/C(=N\NC(=O)c2ccc(O)cc2)CC1	2%	13µM*	?	0	?
COc1ccc(C2NC(=S)NC3=C2CCCC3=C2SCCS2)cc1 (stereo not drawn)	-15%	10µM*	?	2	-4
CCNC(=S)NNC(=O)Cn1nc(C)cc1C	.	10µM*	-21%	-5	-17
C=C1CC/C=C(\C)CC[C@@H]2[C@@H]1CC2(C)C	.	14%	-1%	.	.
CCn1c(SC(C)C)nnc1-c1cc(-c2ccccc2)sc1N	-5%	6.3µM*	7.1µM*	1	5
CCCC[C@]12Cc3cc(C#N)ccc3C(O1)c1c(cc(-c3ccccc3)oc1=O)O2	.	10%[10 µM]	0%[10 µM]	i	?
COc1ccc(-n2c(SC(C)C(=O)Nc3ccc(NC(C)=O)cc3)nc3ccccc3c2=O)cc1OC (stereo not drawn)	0%	16%	-5%	?	-23
O=C(Cc1cccs1)Nc1cc(SCCO)cc([N+](=O)[O-])c1	0%	26%	-16%	7	-7
CC(C(=O)Nc1sc2c(c1C#N)CCCCC2)N1C(=O)c2ccccc2C1=O (stereo not drawn)	-16%	-18%	3%	1	-5
Cn1c2ccccc2c(=O)c2ccc(C#Cc3ccc(N)cc3)cc21	6.3µM*	22%	15%	2	13
Cc1cccc(NS(=O)(=O)c2ccc(C)c(C(=O)NCC(c3ccco3)N3CCCCC3)c2)c1 (stereo not drawn)	4%	.	.	14	-5
COc1ccc(-c2csc(NC(=O)CN3C(=O)CCC3=O)n2)cc1	22%	12%	1%	-1	9
O=C(COc1ccc(Cl)cc1)NNC(=O)c1ccc(=O)[nH]c1	0%	.	.	.	.
CCc1cc(C(=O)Cc2ccc(F)cc2)c(O)cc1O	4%	10%	?	0	-31
O=C(OCc1c(Cl)cccc1Cl)c1ccncc1	-2%	-3%	-2%	12	-22
CCCCC1CCC(C(=O)Nc2ccc(N3CCOCC3)cc2N2CCOCC2)CC1 (stereo not drawn)	0%	.	.	16	-5
O=C(O)c1cccc(NC(=O)c2cn(-c3ccccc3)nc2-c2cc3ccccc3o2)c1	0%	?	-7%	2	6
Cc1ccc(C2=NN3C(C2)c2ccccc2OC32C(=O)Nc3ccccc32)cc1 (stereo not drawn)	-7%	13µM*	?	3	-34
Cc1nc(C(F)(F)F)ccc1C(=O)Nc1ccc2ccccc2n1	-6%	?	20%	16	-2
COc1ccccc1N(CC(=O)NC1CCCC1)C(=O)c1oc(C(C)(C)C)cc1C	13%	13µM*	-2%	?	-14
COc1ccc([N+](=O)[O-])cc1NS(=O)(=O)c1ccccc1	-2%	18%	-17%	0	30
CC(=O)c1ccc(NC(=S)NC(C)c2ccc(Cl)cc2Cl)cc1 (stereo not drawn)	5%	11µM*	-24%	19	13
Cc1ccc(S(=O)(=O)NCc2ccc(N3CCN(C(=O)OC(C)(C)C)CC3)cc2)cc1	2%	?	?	1	1
Oc1ccc(C[C@H]2CNC(=S)N2CCc2cc(C(F)(F)F)cc(C(F)(F)F)c2)cc1	1%	18µM*	-11%	-4	5
COc1ccc(C2(C(=O)NCCN3CCOCC3)CCOCC2)cc1	.	-23%	-1%	-1	-20
CCCCNC(=S)N1CCN(c2ccccc2Cl)CC1	.	11µM*	16%	4	-5
CCCc1c(C(=O)N/N=C/c2ccc(C)s2)nnn1-c1nonc1N	0%	1µM*	2.8µM*	-1	30
CCCc1cc(=O)[nH]c(N/N=C/C=C\c2ccccc2)n1	-5%	7.1µM*	4%[10 µM]	1	1
COC(=O)c1c(NC(=O)CCl)sc(C(=O)N2CCOCC2)c1C	-15%	10µM*	1.8µM*	1	0
CC(C)(C)n1cn[nH]c1=S	-2%	11µM*	-13%	-3	17

Screening results (PubChem BioAssay)
